# In PubChem BioAssay (NCATS):
# Results filed as inconclusive are left out. For some of these results: Results with a measured potency or affinity are listed apart. Activity calls are given as the source filed them. Unless noted, no rule for the calls is given here.
# How the values were obtained:
# [1] = Ebola virus entry assay, green fluorescence channel
# [2] = Ebola virus entry assay, blue channel fluorescence
# [3] = Ebola virus entry assay, ratio channel
# [4] = Ebola virus entry assay, green channel fluorescence
# [5] = Ebola virus entry assay, reporter ratio channel; Channel type: primary
# [6] = qHTS assay for measurement of the activity of small molecule inhibitors on Zika virus induced Caspase-3 activity in human iPSC derived neural progenitor cells (hNPCs) (AID 1224857; active = well fitted curve in the direction sought with a large enough effect; an effect the other way counts as inactive or inconclusive; also: % of control where 0% means no effect; nearly all actives have a fitted effect of over 65% in size); settings: hNPCs ZIKV-induced caspase-3/7, Caspase-Glo luminescence, 6 h; series mostly up to 45.7 µM
# Method in brief: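 Human iPSC-derived neural progenitor cells pretreated 1 hr with compounds, then infected with Zika virus (2 FFU/cell) for 6 hours at 37 C. Caspase-3/7 measured by Caspase-Glo luminescence; % inhibition calculated from induction scaled to uninfected (0%) and infected (100%) wells.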
# [7] = qHTS assay for cell viability of HEK293 cells (AID 743288; active = well fitted curve in the direction sought with a large enough effect; an effect the other way counts as inactive or inconclusive; also: nearly all actives have a fitted effect of over 50% in size; also: potency is read from the fitted curve at half-maximal effect; as to max response: % is scaled to controls: 0 for no effect and ±100 for the full control effect); settings: ATP luminescence (CellTiter-Glo), 18 h; max response: stronger effect = lower value
# Method in brief: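 The Tox21 protocol used parental HEK293 cells treated for 18 h at 37 C with compounds delivered by pintool; ATP-coupled luminescence after 30 min at room temperature gave viability.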
# [8] = qHTS assay for cell viability of the p53RE-bla HCT-116 cell line (AID 743292; active = well fitted curve in the direction sought with a large enough effect; an effect the other way counts as inactive or inconclusive; also: % is scaled to controls: 0 for no effect and ±100 for the full control effect; nearly all actives have a fitted effect of over 55% in size); settings: p53RE-bla HCT-116 viability, ATP luminescence, 16 h; series mostly up to 95 µM
# Method in brief: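 Compound-exposed HCT-116 (p53RE-bla) cells, 4,000 per well, were kept 16 h at 37 C following a 5 h preincubation. Cell number was estimated from total ATP by CellTiter-Glo luminescence read after 30 min at room temperature.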
# [9] = qHTS profiling of the MIPE4 collection as inhibitors of Plasmodium falciparum (3D7) proliferation (AID 743344);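 also: scaled between DMSO vehicle wells and 0.29 µM artemisinin as full inhibition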; settings: P. falciparum 3D7 in erythrocytes, SYBR Green DNA fluorescence, 72 h; at 28.5 µM (top of the series)
# Method in brief: (§1)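 Erythrocytes infected with P. falciparum (0.3% parasitemia, 2.5% hematocrit) incubated with compounds 72 h at 37 C, 5% CO2. Lysis with saponin/Triton buffer containing SYBR Green I, overnight at room temperature in the dark; DNA fluorescence (485/535 nm) normalised to 0.29 uM artemisinin and DMSO.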
# [10] = qHTS profiling of the MIPE4 collection as inhibitors of Plasmodium falciparum (DD2) proliferation (AID 743345); settings: P. falciparum Dd2 in erythrocytes, SYBR Green DNA, 72 h; at 28.5 µM (top of the series)
# Method in brief: as §1
# [11] = qHTS profiling of the MIPE4 collection as inhibitors of Plasmodium falciparum (DD2) proliferation (Rep 2) (AID 743346); settings: P. falciparum Dd2 in erythrocytes, SYBR Green DNA, 72 h; at 28.5 µM (top of the series)
# Method in brief: as §1
# [12] = qHTS profiling of the MIPE4 collection as inhibitors of Plasmodium falciparum (HB3) proliferation (AID 743347);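 also: plate controls were DMSO vehicle wells for no effect and artemisinin wells for full effect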; settings: P. falciparum HB3 in erythrocytes, SYBR Green DNA, 72 h; at 28.5 µM (top of the series)
# Method in brief: as §1
# [13] = Ebola virus entry assay, blue channel (ratio component)
# For efficacy in this document: 0% is about no effect.
smiles,measurement,setting,value
C[C@]12CC[C@H]3[C@@H](CCC4=CC(=O)CC[C@@H]43)[C@@H]1CC[C@@H]2O,efficacy,[1],-8.66% (inactive)
same,outcome,[2],inactive
same,outcome,[3],inactive
same,outcome,[4],inactive
same,outcome,[5],inactive
same,Potency,[6],inactive
C[C@]12CCC(=O)C=C1C=C[C@@H]1[C@@H]2CC[C@@]2(C)[C@H]1CC[C@@]21CCC(=O)O1,efficacy,[1],123% (inactive)
same,AC50,[2],39.8 µM (active)
same,outcome,[3],inactive
same,AC50,[5],39.8 µM (active)
CN(C)C(=S)SSC(=S)N(C)C,Potency,[7],44.7 µM (active)
same,outcome,[8],inactive
same,efficacy,[1],-47% (inactive)
same,AC50,[2],1.26 µM (active)
same,AC50,[3],1.26 µM (active)
same,outcome,[4],inactive
same,AC50,[5],1.26 µM (active)
CCCN(CCC)CCc1c[nH]c2ccccc12,efficacy,[1],39.8% (inactive)
same,AC50,[2],35.5 µM (active)
same,AC50,[3],31.6 µM (active)
same,outcome,[4],inactive
same,AC50,[5],31.6 µM (active)
same,Potency,[6],inactive
CN(C)CCc1c[nH]c2cccc(O)c12,efficacy,[1],-23.9% (inactive)
same,AC50,[2],35.5 µM (active)
same,outcome,[3],inactive
same,outcome,[4],inactive
same,AC50,[5],39.8 µM (active)
same,Potency,[6],inactive
CCN1CCCC1CNC(=O)C(O)(c1ccccc1)c1ccccc1 (centres undefined),efficacy,[1],28.7% (inactive)
same,AC50,[2],15.8 µM (active)
same,AC50,[3],20 µM (active)
same,outcome,[4],inactive
same,AC50,[5],20 µM (active)
same,Potency,[6],inactive
CCc1cc(OC)c(C[C@H](C)N)cc1OC,efficacy,[1],38.5% (inactive)
same,AC50,[2],22.4 µM (active)
same,AC50,[3],25.1 µM (active)
same,outcome,[4],inactive
same,AC50,[5],25.1 µM (active)
same,Potency,[6],inactive
O=C(NC(=O)c1c(F)cccc1F)Nc1cc(Cl)c(OC(F)(F)C(F)C(F)(F)F)cc1Cl (centres undefined),max response,[7],-27.8% (inactive)
same,outcome,[8],inactive
same,efficacy,[1],43.9% (inactive)
same,AC50,[2],17.8 µM (active)
same,AC50,[3],20 µM (active)
same,outcome,[4],inactive
same,AC50,[5],20 µM (active)
same,Potency,[6],inactive
C[C@H]1CNCCc2ccc(Cl)cc21,efficacy,[1],45.2% (inactive)
same,AC50,[2],20 µM (active)
same,outcome,[3],inactive
same,outcome,[4],inactive
same,AC50,[5],39.8 µM (active)
same,Potency,[6],inactive
c1ccc(CN(CC2=NCCN2)c2ccccc2)cc1,efficacy,[1],60.7% (inactive)
same,AC50,[2],39.8 µM (active)
same,outcome,[3],inactive
same,AC50,[5],39.8 µM (active)
COc1ccc(OC)c(CC(C)N)c1 (centres undefined),efficacy,[1],40.3% (inactive)
same,AC50,[2],31.6 µM (active)
same,outcome,[3],inactive
same,outcome,[4],inactive
same,AC50,[5],31.6 µM (active)
same,Potency,[6],inactive
CN1CCc2cc(Cl)c(O)cc2[C@H]2c3ccccc3CC[C@@H]21,efficacy,[1],24% (inactive)
same,AC50,[2],25.1 µM (active)
same,AC50,[3],17.8 µM (active)
same,outcome,[4],inactive
same,AC50,[5],17.8 µM (active)
same,Potency,[6],inactive
CCC1(CC)C(=O)NC(=O)NC1=O,efficacy,[1],-16.1% (inactive)
same,outcome,[2],inactive
same,outcome,[3],inactive
same,outcome,[4],inactive
same,outcome,[5],inactive
same,Potency,[6],inactive
CCCS(=O)c1ccc2nc(NC(=O)OC)[nH]c2c1 (centres undefined),"parasite growth, % of DMSO control",[9],81.1%
same,"parasite growth remaining, % of DMSO control (lower = more inhibition)",[10],99.7%
same,"parasite growth, % of control (lower = inhibition)",[11],101%
same,"growth, % of control",[12],81.4%
same,efficacy,[1],23.9% (inactive)
same,outcome,[2],inactive
same,outcome,[3],inactive
same,outcome,[4],inactive
same,outcome,[5],inactive
same,outcome,[13],inactive
CCS(=O)(=O)C(C)(C)S(=O)(=O)CC,efficacy,[1],-10.5% (inactive)
same,outcome,[2],inactive
same,outcome,[3],inactive
same,outcome,[4],inactive
same,outcome,[5],inactive
same,Potency,[6],inactive
O=C1C(c2[nH]c3ccccc3c2O)=Nc2ccccc21,efficacy,[1],51.6% (inactive)
same,outcome,[2],inactive
same,outcome,[3],inactive
same,outcome,[5],inactive
CCCC(C)C1(CC)C(=O)N=C(S)NC1=O (centres undefined),efficacy,[1],15.1% (inactive)
same,outcome,[2],inactive
same,outcome,[3],inactive
same,outcome,[4],inactive
same,outcome,[5],inactive
same,Potency,[6],inactive
CCCCCCCCCCCC[N+](C)(C)Cc1ccccc1,efficacy,[1],-253% (inactive)
same,AC50,[2],22.4 µM (active)
same,AC50,[3],2.51 µM (active)
same,AC50,[5],2.51 µM (active)
NC(N)=NC(=O)c1nc(Cl)c(N)nc1N,"parasite growth, % of DMSO control",[9],116%
same,"parasite growth remaining, % of DMSO control (lower = more inhibition)",[10],94%
same,"parasite growth, % of control (lower = inhibition)",[11],111%
same,"growth, % of control",[12],87.1%
same,efficacy,[1],-17.5% (inactive)
same,outcome,[2],inactive
same,outcome,[3],inactive
same,outcome,[4],inactive
same,outcome,[5],inactive
same,outcome,[13],inactive
CC1N=C(N)OC1c1ccccc1 (centres undefined),efficacy,[1],23.7% (inactive)
same,AC50,[2],31.6 µM (active)
same,outcome,[3],inactive
same,outcome,[4],inactive
same,AC50,[5],31.6 µM (active)
same,Potency,[6],inactive
NC1(c2ccccc2)CCCCC1,efficacy,[1],44.3% (inactive)
same,AC50,[2],35.5 µM (active)
same,AC50,[3],31.6 µM (active)
same,outcome,[4],inactive
same,AC50,[5],31.6 µM (active)
same,Potency,[6],inactive
O=C1NCN(c2ccccc2)C12CCN(CCCOc1ccc(F)cc1)CC2,efficacy,[1],-43.3% (inactive)
same,AC50,[2],3.16 µM (active)
same,AC50,[3],3.16 µM (active)
same,outcome,[4],inactive
same,AC50,[5],3.16 µM (active)
same,Potency,[6],inactive
O=C(CBr)Nc1ccc(Cl)cc1C(=O)c1ccccc1F,efficacy,[1],28% (inactive)
same,AC50,[2],17.8 µM (active)
same,AC50,[3],17.8 µM (active)
same,outcome,[4],inactive
same,AC50,[5],17.8 µM (active)
same,Potency,[6],inactive
CN1CCN(C2=Nc3ccccc3Sc3ccc(Cl)cc32)CC1,efficacy,[1],66% (inactive)
same,AC50,[2],39.8 µM (active)
same,outcome,[3],inactive
same,AC50,[5],39.8 µM (active)
O=C1NC2CCCCN2C12CCN(CCCN1c3ccccc3CCc3ccc(Cl)cc31)CC2 (centres undefined),efficacy,[1],-203% (inactive)
same,AC50,[2],4.47 µM (active)
same,AC50,[3],3.16 µM (active)
same,AC50,[5],3.16 µM (active)
c1ccc(-c2ccc(C(c3ccccc3)n3ccnc3)cc2)cc1 (centres undefined),efficacy,[1],98.3% (inactive)
same,AC50,[2],12.6 µM (active)
same,AC50,[3],14.1 µM (active)
same,AC50,[5],14.1 µM (active)
Cc1cccc(CN2CCN(C(c3ccccc3)c3ccc(Cl)cc3)CC2)c1 (centres undefined),efficacy,[1],38.6% (inactive)
same,AC50,[2],22.4 µM (active)
same,AC50,[3],22.4 µM (active)
same,AC50,[5],22.4 µM (active)
CC(C)(C)c1ccc(C(O)CCCN2CCC(C(O)(c3ccccc3)c3ccccc3)CC2)cc1 (centres undefined),efficacy,[1],59% (inactive)
same,AC50,[2],1.41 µM (active)
same,AC50,[3],0.891 µM (active)
same,AC50,[5],0.891 µM (active)
c1ccc(C(O[C@H]2CCCN(CCc3ccc4c(c3)OCO4)C2)c2ccccc2)cc1,efficacy,[1],57.8% (inactive)
same,AC50,[2],28.2 µM (active)
same,AC50,[3],25.1 µM (active)
same,AC50,[5],25.1 µM (active)
Cc1c(Cl)c(=O)oc2cc(OP(=O)(OCCCl)OCCCl)ccc12,efficacy,[1],115% (inactive)
same,outcome,[2],inactive
same,outcome,[3],inactive
same,outcome,[5],inactive
